For 94 compounds, inhibition results are on record in PubChem BioAssay AID485317 (Broad Institute, 2010).

About 11,000 (3.8%) of roughly 290,000 compounds were called active.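 How the source made its calls: active means mean replicate inhibition above about 79%, with every replicate also reaching it (limit read from the data); inconclusive means only one of the two criteria met; inactive means mean below limit and not every replicate reaching it.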 For the sample, actives were picked, then their nearest neighbours and some compounds at random.

In this experiment the target is FAD-linked sulfhydryl oxidase ALR (Homo sapiens) (UniProt P55789). Briefly: inhibitors of human ALR sulfhydryl oxidase, primary screen, biochemical, H2O2 detection, HRP-luminol luminescence, single point (AID 485317). Conditions: purified ALR, DTT oxidation, active compounds read high, concentration not given here.
FAD-linked sulfhydryl oxidase ALR (Homo sapiens), sequence (P55789 whole entry, looked up): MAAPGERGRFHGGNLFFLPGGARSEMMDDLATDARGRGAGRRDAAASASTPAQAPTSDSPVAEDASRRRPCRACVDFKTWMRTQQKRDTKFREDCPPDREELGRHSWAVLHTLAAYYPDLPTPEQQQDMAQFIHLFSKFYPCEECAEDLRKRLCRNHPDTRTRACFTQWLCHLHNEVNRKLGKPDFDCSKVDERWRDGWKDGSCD
`COc1ccc(-c2csc(NC3OC(=O)c4ccccc43)n2)cc1` (centres undefined): the inhibition – broadly, the drop in the measured response relative to a control, in per cent – is 22.4% (inactive). In the case of `Cc1ccc(N/N=C2\COC(C)(C)CC2=O)cc1` it was 98.6% (active); in that of `CC(=O)NC1C(OCc2ccccc2)OC(COC(C)=O)C(OC(C)=O)C1OC(C)=O` (centres undefined), -6.67% (inactive). On to `COc1cccc(NCCC(=O)c2cccc([N+](=O)[O-])c2)c1`, for which the inhibition was 97.4% (active). As to `CCCCNC(=O)C(=O)c1ccccc1NC(C)=O`, the inhibition is -1.84% (inactive). `CCOc1ccc(N=Cc2c(O)n(-c3cccc(C)n3)c(=O)c3ccccc23)cc1`: the inhibition was -11.1% (inactive).

`COc1ccc(NC(=O)CSCc2ccc([N+](=O)[O-])cc2)cc1OC`: the inhibition is -0.226% (inactive). For `COc1ccc(N=Nc2ccc(O)c(P(=O)(c3ccccc3)c3ccccc3)c2)cc1`, the inhibition was -4.29% (inactive). Take `Cc1ccc(N2CC(C(=O)Nc3cc(Cl)ccc3-n3cncn3)CC2=O)cc1` (centres undefined): the inhibition was -10% (inactive). With `O=C1CC[C@H](O)CCN1[C@H](CSc1ccc(Br)cc1)Cc1ccccc1`, the inhibition was 11.4% (inactive). In the case of `CC(NC(=O)C(C)(C)C)C(c1cccs1)N1CCN(Cc2ccccc2)CC1` (centres undefined) it was -4.94% (inactive); in that of `CC[C@@H]1Cc2cc(O)ccc2C2=C1c1ccc(O)cc1C[C@H]2CC`, 97.9% (active); in that of `CC(Sc1nn(-c2ccc(Cl)cc2)c(=S)s1)C(=O)NCC1CCCO1` (centres undefined), -12.1% (inactive). As for `COc1ccc(NS(=O)(=O)c2ccc(C)c(C(=O)N(C)Cc3ccc(OC)cc3OC)c2)cc1`, the inhibition is -17.9% (inactive). As to `CC(C)NC(=O)Nc1cccc2c1O[C@@H](CN(C)S(=O)(=O)c1ccc(F)cc1)[C@@H](C)CN([C@H](C)CO)C2=O`, the inhibition was -3.22% (inactive). The same measure for `COCCN(Cc1ccccc1)C(=O)Cc1ccc(S(=O)(=O)N2CCOCC2)s1`: 2.09% (inactive); for `CC1CCN(C(=O)CCNC(=O)c2ccccc2)CC1`: 0.139% (inactive); for `Cc1ccc(NC2(C#N)C(=O)Nc3ccccc32)cc1` (centres undefined): 97.6% (active). Take `CCOC(=O)C1Nc2ccc(C(F)(F)F)cc2C2C=CCC12` (centres undefined): the inhibition was -11.3% (inactive). With `CCN(CC)c1ccc2c(Nc3ccccc3)c(C=O)c(=O)oc2c1`, the inhibition is 1.6% (inactive). In the case of `Cc1ccc(CN2CC(C(=O)NNC(=O)Cn3ccc(C(F)(F)F)n3)CC2=O)cc1` (centres undefined) it was -1.18% (inactive); in that of `CSc1nnc(-c2ccncc2)n1CCCN1CCCC1=O`, 98.1% (active). Turning to `Cc1[nH]c2ccccc2c1C(=O)CN1CC(C)CC(C)C1` (centres undefined), the inhibition is -7.59% (inactive). The same measure for `CCOc1ccc(C(C)NC(=O)CN2C(=O)NC3(CCCCC3)C2=O)cc1OCC` (centres undefined): -15.6% (inactive); for `O=C(COC(=O)Cc1ccc([N+](=O)[O-])cc1)NC1CCCCCC1`: 3.75% (inactive); for `COc1ccc(CNC(=O)COC(=O)c2ccc(C)c(S(=O)(=O)N3CCOCC3)c2)cc1OC`: -7.49% (inactive). `Cc1ccc(C2C3=C(Nc4[nH]n(-c5ccccc5)c(=O)c42)c2ccccc2C3=O)cc1` (centres undefined): the inhibition is 87.2% (active).

Regarding `COc1cccc(OC)c1C(=O)N1CCN(Cc2cccnc2)CC1`, the inhibition was 6.59% (inactive). With `O=C(Nc1nc(-c2cccnc2)cs1)c1ccccc1F`, the inhibition is 1.15% (inactive).

`C[C@H](NS(=O)(=O)c1ccc(Cl)cc1)C(=O)OCC(=O)N1CCOCC1`: the inhibition was -3.05% (inactive). In the case of `C[C@H]1CN([C@@H](C)CO)C(=O)Cc2cc(NS(C)(=O)=O)ccc2O[C@@H]1CN(C)CC1CC1` it was 0.795% (inactive). `CC1CC1C(=O)OCC(=O)Nc1cccc(F)c1` (centres undefined): the inhibition was -3.36% (inactive). In the case of `CCCC(=O)N1c2ccc(-c3csc(N)n3)cc2CC1C` (centres undefined) it was 98.9% (active); in that of `CCOC(=O)N1CCN(Cc2nc3c(c(=O)n(C)c(=O)n3C)n2Cc2ccccc2)CC1`, -3.2% (inactive); in that of `O=C(CC(O)(C(F)(F)F)C(F)(F)F)Nc1ccc(Cl)c(Cl)c1`, 31.6% (inactive). For `CCN(CC(=O)Nc1ccccc1C(F)(F)F)C(=O)C1CCN(C(=O)Nc2ccccc2)CC1`, the inhibition was 8.41% (inactive). In the case of `CCn1c(CSCc2c(Cl)cccc2Cl)n[nH]c1=S` it was 67.9% (inactive).

Consider `Cc1cc(-c2nnc(SCC(=O)Nc3ccc(F)cc3)n2N)n[nH]1`, for which the inhibition was -1.02% (inactive). Take `CC(=NCc1ccco1)c1c(C(F)(F)F)[nH]n(-c2nc3ccccc3s2)c1=O`: the inhibition is 92.1% (active). Regarding `CNC[C@@H]1Oc2c(NS(C)(=O)=O)cccc2C(=O)N([C@@H](C)CO)C[C@H]1C`, the inhibition is 6.23% (inactive).

Turning to `Cc1nnc(NC(=O)CSc2nc(C3CCCCC3)nc3ccccc23)s1`, the inhibition was -39.6% (inactive). In the case of `O=C(NCC#CCSc1nnc(-c2cccc3ccccc23)o1)c1cccs1` it was -4.12% (inactive); in that of `Cc1cccc(NC(=O)CSC(N)=O)c1C`, 98.7% (active); in that of `Cc1noc(C)c1NC(=O)Nc1ccc2c(c1)C(=O)N([C@H](C)CO)C[C@H](C)[C@@H](CN(C)S(=O)(=O)c1cn(C)cn1)O2`, -2.52% (inactive). For `COc1ccc(-c2cc(C(=O)N(C)Cc3ccc(OC)c(OC)c3OC)c3ccccc3n2)cc1OC`, the inhibition is 0.485% (inactive).

As to `COCCN(C(=O)COC(=O)Cc1cccc(OC)c1)c1c(N)n(Cc2ccccc2)c(=O)[nH]c1=O`, the inhibition is 3.3% (inactive). As to `Cc1cc(C)c(/C=C2\C(=O)Nc3ccccc32)[nH]1`, the inhibition is 98.9% (active).

As for `OC(COCc1ccco1)CN1CCN(c2ccccc2)CC1` (centres undefined), the inhibition was 74.6% (inactive). As to `O=C1N[C@H](Cc2ccccc2)C(=O)N[C@H]1Cc1cn(S(=O)(=O)c2ccccc2)c2ccccc12`, the inhibition is -2.64% (inactive). Regarding `COc1ccc(-c2nc(CS(=O)CC(=O)NCc3cccnc3)c(C)o2)cc1OC` (centres undefined), the inhibition is 99.2% (active). As to `Brc1cnc2ccccc2c1N1CCCCC1`, the inhibition is -0.469% (inactive). On to `Cc1c(C(=O)Nc2cccc(S(=O)(=O)N3CCOCC3)c2)oc2ccccc12`, for which the inhibition was -6.82% (inactive). In the case of `O=C(C1CCC1)N1CCN(S(=O)(=O)c2ccc([N+](=O)[O-])cc2)CC1`, the inhibition is -24.2% (inactive). As for `COCCNC(=O)COc1ccc(C)c(C)c1`, the inhibition is 11.4% (inactive). With `COC(=O)c1cccc(NC(=O)c2cccc(N3C(=O)CCC3=O)c2)c1`, the inhibition is -1.61% (inactive). Turning to `Cc1cc(C)c(C)c(S(=O)(=O)Nc2cccnc2)c1C`, the inhibition was -4.67% (inactive). The same measure for `Cc1ccc(Nc2ncnc3c2cnn3C)c(C)c1`: -4.69% (inactive).

On to `CS(=O)(=O)c1ccc(C(=O)NNC(=O)c2cccs2)cc1`, for which the inhibition is -4.92% (inactive). In the case of `O=C(C[C@@H]1C/C=C\CCC(=O)OC[C@@H]2CCCN2C1=O)NCCO` it was 2.95% (inactive). The same measure for `COc1ccc(CNc2nc(NCc3ccc(OC)cc3)c3ncn(C4CCCC4)c3n2)cc1`: 2.44% (inactive). For `O=C1c2ccccc2NC(c2ccc(-c3cccc(Cl)c3)o2)N1O` (centres undefined), the inhibition is 95.9% (active). For the compound `O=C(NNC(=O)c1ccc(-n2cncn2)c([N+](=O)[O-])c1)c1ccccc1`, the inhibition was -16.9% (inactive). In the case of `O=C(COc1ccccc1)Nc1cc2c3c(c1)CC(=O)N3CCC2` it was -6.99% (inactive); in that of `Cc1cc(C)cc(OCC(=O)Nc2ccc(N3CCOCC3)cc2N2CCOCC2)c1`, 7.88% (inactive); in that of `CCOC(=O)c1c(C)oc2cc(Sc3ccccc3)c(O)c(O)c12`, -12.1% (inactive). As for `COc1ccc(NS(=O)(=O)c2ccc(F)cc2F)cn1`, the inhibition was -5.33% (inactive). For the compound `CCOC(=O)c1ccccc1NC(=O)CSc1nc2ccccc2c(=O)[nH]1`, the inhibition was -0.524% (inactive).

As for `COc1ccc(-c2nc3c(s2)CCc2onc(-c4ccc(Br)cc4)c2-3)cc1`, the inhibition is -11% (inactive). Turning to `Cc1ccc2nc(NC(=O)C3CSC4(C)CCC(=O)N34)sc2c1` (centres undefined), the inhibition was -0.552% (inactive). For the compound `Cc1ccc(S(=O)(=O)Nc2nc(C)cc(N/N=C/c3ccc(O)cc3)n2)cc1`, the inhibition was 98.5% (active).

For `S=c1[nH]nc(/C=C/c2ccccc2)o1`, the inhibition was 83.4% (active). The same measure for `CC1CCCCC12NC(=O)N(CC(=O)N1CCN(c3ccccc3)CC1)C2=O` (centres undefined): 33.6% (inactive); for `O=C1NC(c2cccc(Cl)c2)Nc2ccccc21` (centres undefined): 0.575% (inactive); for `COc1ccccc1C(CNC(=O)c1ccc(C)c(S(=O)(=O)N2CCCCC2)c1)N(C)C` (centres undefined): -5.4% (inactive).

For `Cc1nc2c(-c3ccc(F)cc3)c(C)nn2c(C)c1CCC(=O)N1CCN(c2ccccn2)CC1`, the inhibition is -13.5% (inactive). With `Cc1ccc(-c2cc(C(=O)NC3CCN(Cc4ccccc4)CC3)c3ccccc3n2)cc1`, the inhibition was 1.58% (inactive).

For the compound `COc1ccc(-c2nc(CS(=O)CC(=O)N3CCc4ccccc4C3)c(C)o2)cc1` (centres undefined), the inhibition was 99% (active).

For the compound `COc1ccc(COC(=O)N/N=C(\C)CC(=O)Nc2ccc(Cl)cc2)cc1`, the inhibition was -4.07% (inactive).

For the compound `COc1ccccc1C(=O)Nc1ccc(OCC(=O)N2CCCCC2)cc1`, the inhibition is 2.28% (inactive).

With `O=C(NN1CCOCC1)c1cccc(F)c1`, the inhibition was -5.96% (inactive). Regarding `CCOc1cc(/C=C/C(=O)OCC(=O)NCCN2C(=O)CSC2=O)ccc1OCC(C)C`, the inhibition was 2.31% (inactive). For `COc1ccc(N2CCN(C(CNS(=O)(=O)c3ccc(C)cc3)c3ccccc3)CC2)cc1` (centres undefined), the inhibition was -0.191% (inactive). The same measure for `CN(C)CCn1c2c(c(SCC(=O)NCc3ccccc3)nc1=O)CCC2`: -45.9% (inactive); for `CNC(=O)CN1C(=O)c2ccccc2S1(=O)=O`: 96.2% (active); for `COc1ccc(NC(=O)CSc2nnc(C3CC3)n2C)cc1S(=O)(=O)N1CCCCC1`: -0.755% (inactive). The same measure for `COc1ccc(C(=O)OCC(=O)c2cc(C)n(CC3CCCO3)c2C)cc1[N+](=O)[O-]` (centres undefined): -3.78% (inactive). Regarding `CN(C)/C=C1\C=C(c2ccccc2)OC1=O`, the inhibition was -9.29% (inactive).

For `CCNC(=S)N(CCc1c(C)[nH]c2ccc(C)cc12)Cc1ccco1`, the inhibition was 69.2% (inactive). Regarding `O=C(/C=C/c1ccc(F)cc1)NCCNC(=O)/C=C/c1ccc(F)cc1`, the inhibition was -1.46% (inactive).

For `O=C(CCc1nc(-c2ccccc2)no1)Nc1cccc(C(=O)NC2CC2)c1`, the inhibition was 28.1% (inactive). In the case of `C=CCn1c(-c2sc(-c3ccccc3)nc2C)n[nH]c1=S` it was 8.68% (inactive); in that of `CC(C)(C)C(=O)CN1C2=NCCN2c2ccccc21`, 93.6% (active).

With `CN(c1ccc(O)cc1)c1nc(-c2cccnc2)cs1`, the inhibition is 95.1% (active).

In the case of `CCOc1ccc(-n2c(SCC(=O)OC)nc3sc4c(c3c2=O)CCN(C)C4)cc1`, the inhibition was 99.2% (active).
